Laboratory results published in PubChem BioAssay (NCATS).
Values without a mark were called inactive. For part of these data: Results with a measured potency or affinity are listed apart. Activity calls are given as the source filed them. How the calls were made is not given here. Peptide text beside a SMILES is read from it.

Details: Ebola virus entry assay, green fluorescence channel
Wherever efficacy is given: 0% is about no effect.

Compound	efficacy [%]
CCCCCCCCCCCCOCCO	-11.3
Nc1ccc(S(N)(=O)=O)cc1	-20.5
Nc1ncnc2c1ncn2[C@@H]1O[C@H](COP(=O)(O)O)[C@@H](O)[C@H]1O	14.6
O=S(=O)(O)c1ccc2nc(-c3ccccc3)[nH]c2c1	-32.6
C[N+]1(C)[C@@H]2CC(OC(=O)[C@H](CO)c3ccccc3)C[C@H]1[C@@H]1O[C@@H]12 (stereo partly drawn)	12.9
CCC(=O)c1c(O)cc(O)cc1O	21.1
Clc1ccccc1N1CCNCC1	-17.1
Nc1ncnc(Nc2ccccc2)n1	-14.2
Cc1cc(=O)n(-c2ccccc2)n1C	-22
COc1ccc(C2C(=O)c3ccccc3C2=O)cc1	-26.8
CN1C[C@@H]2C[C@H]1CN2c1cc2c(cc1F)c(=O)c(C(=O)O)cn2C1CC1	18.4
CC(=O)Nc1ccccc1	-20.9
NS(=O)(=O)c1cc(-c2nn[nH]n2)c(NCc2cccs2)cc1Cl	-20.9
COC(=O)N/N=C/c1c[n+]([O-])c2ccccc2[n+]1[O-]	35
CCCOc1ccc2c(c1)CC[C@@H]1[C@@H]2CC[C@]2(C)C(OC)CC[C@@H]12 (stereo partly drawn)	-11.2
COC(=O)c1cccnc1	12.2
C[C@]12C=CC(=O)C=C1CC[C@@H]1[C@@H]2C(=O)C[C@@]2(C)[C@H]1CC[C@]2(O)C(=O)CO	-19.9
FC(F)(F)c1ccccc1-n1ccnc1	12.1
O=C(N/N=C/c1ccccc1O)c1ccncc1	66.8
CC(C)(C)CC(C)(C)c1ccc(O)c(-n2nc3ccccc3n2)c1	9.19

Compound	efficacy [%]
O=C(O)/C=C(\CC(=O)O)C(=O)O	-11
O=C(O)[C@@H](O)[C@H](O)[C@H](O)[C@@H](O)C(=O)O	-24.9
CNC[C@H](O)[C@@H](O)[C@H](O)[C@H](O)CO	-10.6
Cc1c(C)c2c(c(C)c1O)CCC(C)(COc1ccc(CC3SC(=O)NC3=O)cc1)O2 (stereo not drawn)	35.5
CN[C@@H]1[C@@H](O)[C@@H](O[C@@H]2[C@H](O)[C@H](O[C@H]3OC(CN)=CC[C@H]3N)[C@@H](N)C[C@H]2N)OCC1(C)O (stereo partly drawn)	-7.04
CCOC(=O)c1ccc(O)c(O)c1	-26.2
CCCCCCCCCCCCCCCC(=O)O	-6.91
COc1cc(OC)nc(O[C@H](C(=O)O)C(OC)(c2ccccc2)c2ccccc2)n1	36.2
CC[N+]1(CC)CCC(OC(=O)C(O)(c2ccccc2)c2ccccc2)C1 (stereo not drawn)	-22.9
O=C(OCCN1CCOCC1)c1cccnc1Nc1cccc(C(F)(F)F)c1	-15.5
OC[C@@H](O)[C@@H](O[C@@H]1O[C@H](CO)[C@H](O)[C@H](O)[C@H]1O)[C@H](O)[C@@H](O)CO	-17.2
CCOC(=O)c1ccc(N)cc1	26.1
CC(C(=O)O)c1ccc2c(c1)[nH]c1ccc(Cl)cc12 (stereo not drawn)	-20.7
CCNC(=O)[C@@H]1CCCN1C(=O)[C@H](CCCN=C(N)N)NC(=O)[C@H](CC(C)C)NC(=O)CNC(=O)[C@H](Cc1ccc(O)cc1)NC(=O)[C@H](CO)NC(=O)[C@H](Cc1c[nH]c2ccccc12)NC(=O)[C@H](Cc1cnc[nH]1)NC(=O)[C@@H]1CCC(=O)N1 (HELM PEPTIDE1{[Glp].H.W.S.Y.G.L.R.P.[CCN[*:1]]}$$$$V2.0)	17.9
Cc1oc(=O)oc1COC(=O)[C@@H]1N2C(=O)[C@@H](NC(=O)[C@H](N)c3ccccc3)[C@H]2SC1(C)C	-26.8
C=CCn1c(=O)n([C@@H]2O[C@H](CO)[C@@H](O)[C@H]2O)c2nc(N)[nH]c(=O)c21	-17.7
COC(=O)c1ccc(NC(C)=O)cc1OC	15.6
CCN1CCC[C@H]1CNC(=O)c1cc(S(N)(=O)=O)ccc1OC	-21.3
Nc1c[n+](N2CCOCC2)no1	-8.8

Details: Ebola virus entry assay, blue channel fluorescence

Compound	outcome
CCCCCCCCCCCCOCCO	inactive
Nc1ccc(S(N)(=O)=O)cc1	inactive
Nc1ncnc2c1ncn2[C@@H]1O[C@H](COP(=O)(O)O)[C@@H](O)[C@H]1O	inactive
O=S(=O)(O)c1ccc2nc(-c3ccccc3)[nH]c2c1	inactive
C[N+]1(C)[C@@H]2CC(OC(=O)[C@H](CO)c3ccccc3)C[C@H]1[C@@H]1O[C@@H]12 (stereo partly drawn)	inactive
CCC(=O)c1c(O)cc(O)cc1O	inactive
Clc1ccccc1N1CCNCC1	inactive
Nc1ncnc(Nc2ccccc2)n1	inactive
Cc1cc(=O)n(-c2ccccc2)n1C	inactive
COc1ccc(C2C(=O)c3ccccc3C2=O)cc1	inactive
CN1C[C@@H]2C[C@H]1CN2c1cc2c(cc1F)c(=O)c(C(=O)O)cn2C1CC1	inactive
CC(=O)Nc1ccccc1	inactive
NS(=O)(=O)c1cc(-c2nn[nH]n2)c(NCc2cccs2)cc1Cl	inactive
COC(=O)N/N=C/c1c[n+]([O-])c2ccccc2[n+]1[O-]	inactive
CCCOc1ccc2c(c1)CC[C@@H]1[C@@H]2CC[C@]2(C)C(OC)CC[C@@H]12 (stereo partly drawn)	inactive
COC(=O)c1cccnc1	inactive
C[C@]12C=CC(=O)C=C1CC[C@@H]1[C@@H]2C(=O)C[C@@]2(C)[C@H]1CC[C@]2(O)C(=O)CO	inactive
FC(F)(F)c1ccccc1-n1ccnc1	inactive
O=C(N/N=C/c1ccccc1O)c1ccncc1	inactive
CC(C)(C)CC(C)(C)c1ccc(O)c(-n2nc3ccccc3n2)c1	inactive

Compound	outcome
O=C(O)/C=C(\CC(=O)O)C(=O)O	inactive
O=C(O)[C@@H](O)[C@H](O)[C@H](O)[C@@H](O)C(=O)O	inactive
CNC[C@H](O)[C@@H](O)[C@H](O)[C@H](O)CO	inactive
Cc1c(C)c2c(c(C)c1O)CCC(C)(COc1ccc(CC3SC(=O)NC3=O)cc1)O2 (stereo not drawn)	inactive
CN[C@@H]1[C@@H](O)[C@@H](O[C@@H]2[C@H](O)[C@H](O[C@H]3OC(CN)=CC[C@H]3N)[C@@H](N)C[C@H]2N)OCC1(C)O (stereo partly drawn)	inactive
CCOC(=O)c1ccc(O)c(O)c1	inactive
CCCCCCCCCCCCCCCC(=O)O	inactive
COc1cc(OC)nc(O[C@H](C(=O)O)C(OC)(c2ccccc2)c2ccccc2)n1	inactive
CC[N+]1(CC)CCC(OC(=O)C(O)(c2ccccc2)c2ccccc2)C1 (stereo not drawn)	inactive
O=C(OCCN1CCOCC1)c1cccnc1Nc1cccc(C(F)(F)F)c1	inactive
OC[C@@H](O)[C@@H](O[C@@H]1O[C@H](CO)[C@H](O)[C@H](O)[C@H]1O)[C@H](O)[C@@H](O)CO	inactive
CCOC(=O)c1ccc(N)cc1	inactive
CC(C(=O)O)c1ccc2c(c1)[nH]c1ccc(Cl)cc12 (stereo not drawn)	inactive
CCNC(=O)[C@@H]1CCCN1C(=O)[C@H](CCCN=C(N)N)NC(=O)[C@H](CC(C)C)NC(=O)CNC(=O)[C@H](Cc1ccc(O)cc1)NC(=O)[C@H](CO)NC(=O)[C@H](Cc1c[nH]c2ccccc12)NC(=O)[C@H](Cc1cnc[nH]1)NC(=O)[C@@H]1CCC(=O)N1 (HELM PEPTIDE1{[Glp].H.W.S.Y.G.L.R.P.[CCN[*:1]]}$$$$V2.0)	inactive
Cc1oc(=O)oc1COC(=O)[C@@H]1N2C(=O)[C@@H](NC(=O)[C@H](N)c3ccccc3)[C@H]2SC1(C)C	inactive
C=CCn1c(=O)n([C@@H]2O[C@H](CO)[C@@H](O)[C@H]2O)c2nc(N)[nH]c(=O)c21	inactive
COC(=O)c1ccc(NC(C)=O)cc1OC	inactive
CCN1CCC[C@H]1CNC(=O)c1cc(S(N)(=O)=O)ccc1OC	inactive
Nc1c[n+](N2CCOCC2)no1	inactive
